Laboratory results as given in the supplement of paper PMC8007513.
Where a name gives a salt, the structure may show the parent alone. ± gives the standard error. Hit rate of the full screen: of about 1,300 compounds, about 130 (10%) showed an effect of 50% or more. The sample holds strong results, similar compounds and a random draw of the others, so the mix is not that of the screen.

Test system: Trichoderma virens ATCC 9645
Assay: growth yield (OD600) with compound + IPBC relative to untreated control; higher = less growth inhibition
Details: compound concentration: 100 uM, IPBC concentration: 200 ng/ml
Procedure, shortened: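 Spores of Trichoderma virens ATCC 9645, taken from potato dextrose agar plates grown for 7 days, were suspended at 15,000 spores ml^−1 in potato dextrose broth. In 96-well plates, 100 μl aliquots held library compounds at 100 μM final, either alone or together with a biocide at 200 ng ml^−1, and were grown at 30 °C. A BioTek EL800 read OD600 at 40 h and 72 h. Growth values are given relative to the control lacking both agents and are means of duplicate screens.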

Compound | growth yield (40 h) | growth yield (72 h)
COC(=O)C1=C(C)NC(C)=C(C(=O)OCCN(C)Cc2ccccc2)C1c1cccc([N+](=O)[O-])c1 (stereo not drawn) [Nicardipine hydrochloride] + CCCCNC(=O)OCC#CI [3-iodo-2-propynyl butylcarbamate (IPBC)] | 73.1 ± 1.6% | 94.7 ± 2.2%
CCCCc1oc2ccc(NS(C)(=O)=O)cc2c1C(=O)c1ccc(OCCCN(CCCC)CCCC)cc1 [Dronedarone hydrochloride] + CCCCNC(=O)OCC#CI [3-iodo-2-propynyl butylcarbamate (IPBC)] | 6.51 ± 0.16% | 3.25 ± 0.32%
Clc1ccc(CSC(Cn2ccnc2)c2ccc(Cl)cc2Cl)cc1 (stereo not drawn) [Sulconazole nitrate] + CCCCNC(=O)OCC#CI [3-iodo-2-propynyl butylcarbamate (IPBC)] | 3.02 ± 0.16% | 2.41 ± 0.1%
CC1(C)S[C@@H]2[C@H](NC(=O)Cc3ccccc3)C(=O)N2[C@H]1C(=O)O [Benzathine benzylpenicillin] + CCCCNC(=O)OCC#CI [3-iodo-2-propynyl butylcarbamate (IPBC)] | 102 ± 12% | 98 ± 9.9%
CCCCc1nc(Cl)c(CO)n1Cc1ccc(-c2ccccc2-c2nnn[nH]2)cc1 [Losartan] + CCCCNC(=O)OCC#CI [3-iodo-2-propynyl butylcarbamate (IPBC)] | 98.3 ± 6.2% | 96.7 ± 5.7%
CCCCCCCN(CC)CCCC(O)c1ccc(NS(C)(=O)=O)cc1 (stereo not drawn) [Ibutilide fumarate] + CCCCNC(=O)OCC#CI [3-iodo-2-propynyl butylcarbamate (IPBC)] | 85 ± 1.4% | 88.1 ± 0.63%
CCCCc1ncc(/C=C(\Cc2cccs2)C(=O)O)n1Cc1ccc(C(=O)O)cc1 [Eprosartan mesylate] + CCCCNC(=O)OCC#CI [3-iodo-2-propynyl butylcarbamate (IPBC)] | 112 ± 9.7% | 109 ± 4.1%
CC(c1cc2ccccc2s1)N(O)C(N)=O (stereo not drawn) [Zileuton] + CCCCNC(=O)OCC#CI [3-iodo-2-propynyl butylcarbamate (IPBC)] | 89.1 ± 3.3% | 90.8 ± 2.1%
CCOC(=O)C1=C(C)NC(C)=C(C(=O)OC)C1c1cccc(Cl)c1Cl (stereo not drawn) [Felodipine] + CCCCNC(=O)OCC#CI [3-iodo-2-propynyl butylcarbamate (IPBC)] | 77.5 ± 8.3% | 92.9 ± 1.9%
Cc1c(NC(C)C)c(=O)n(-c2ccccc2)n1C [Isopyrin hydrochloride] + CCCCNC(=O)OCC#CI [3-iodo-2-propynyl butylcarbamate (IPBC)] | 87 ± 2.5% | 91.24 ± 0.63%
CC(=O)N(CC(O)CO)c1c(I)c(C(=O)NCC(O)CO)c(I)c(C(=O)NCC(O)CO)c1I (stereo not drawn) [Iohexol] + CCCCNC(=O)OCC#CI [3-iodo-2-propynyl butylcarbamate (IPBC)] | 91.2 ± 8.3% | 93.7 ± 5.6%
COC(=O)C1=C(C)NC(C)=C(C(=O)OCC(C)C)C1c1ccccc1[N+](=O)[O-] (stereo not drawn) [Nisoldipine] + CCCCNC(=O)OCC#CI [3-iodo-2-propynyl butylcarbamate (IPBC)] | 41.3 ± 8.3% | 34.71 ± 0.1%
NS(=O)(=O)c1cc2c(cc1Cl)N=C(CSCc1ccccc1)NS2(=O)=O [Benzthiazide] + CCCCNC(=O)OCC#CI [3-iodo-2-propynyl butylcarbamate (IPBC)] | 89.9 ± 0.32% | 94.8 ± 1.3%
COc1cccc(N(C)C(=S)Oc2ccc3c(c2)CCCC3)n1 [Liranaftate] + CCCCNC(=O)OCC#CI [3-iodo-2-propynyl butylcarbamate (IPBC)] | 0% | 0%
CCCCOc1cc(C(=O)OCCN(CC)CC)ccc1N [Benoxinate hydrochloride] + CCCCNC(=O)OCC#CI [3-iodo-2-propynyl butylcarbamate (IPBC)] | 84.82 ± 0.64% | 91.24 ± 0.63%
Clc1ccc(COC(Cn2ccnc2)c2ccc(Cl)cc2Cl)cc1 (stereo not drawn) [Econazole nitrate] + CCCCNC(=O)OCC#CI [3-iodo-2-propynyl butylcarbamate (IPBC)] | 3.18 ± 0.32% | 2.73 ± 0.42%
COCCOC(=O)C1=C(C)NC(C)=C(C(=O)OC(C)C)C1c1cccc([N+](=O)[O-])c1 (stereo not drawn) [Nimodipine] + CCCCNC(=O)OCC#CI [3-iodo-2-propynyl butylcarbamate (IPBC)] | 79.7 ± 7.9% | 87.3 ± 1.3%
NCC(O)c1ccc(O)cc1 (racemic) [(+,-)-Octopamine hydrochloride] + CCCCNC(=O)OCC#CI [3-iodo-2-propynyl butylcarbamate (IPBC)] | 97.4 ± 12% | 95 ± 4.6%
CCC1(c2ccc(N)cc2)CCC(=O)NC1=O (stereo not drawn) [Glutethimide, para-amino] + CCCCNC(=O)OCC#CI [3-iodo-2-propynyl butylcarbamate (IPBC)] | 111 ± 4.1% | 112 ± 4.5%
NCc1ccccc1CC(=O)N[C@@H]1C(=O)N2C(C(=O)O)=C(CSc3nnnn3CC(=O)O)CS[C@H]12 [Ceforanide] + CCCCNC(=O)OCC#CI [3-iodo-2-propynyl butylcarbamate (IPBC)] | 92.3 ± 5.6% | 97.1 ± 2.1%

Compound | growth yield (40 h) | growth yield (72 h)
O=C(NCCN1CCOCC1)c1ccc(Cl)cc1 [Moclobemide] + CCCCNC(=O)OCC#CI [3-iodo-2-propynyl butylcarbamate (IPBC)] | 81.6 ± 4.8% | 89.7 ± 2%
O=[N+]([O-])O[C@@H]1CO[C@H]2[C@@H]1OC[C@@H]2O [Isosorbide mononitrate] + CCCCNC(=O)OCC#CI [3-iodo-2-propynyl butylcarbamate (IPBC)] | 88.2 ± 4% | 91.3 ± 4.1%
CCOC(=O)C1=C(C)NC(C)=C(C(=O)OC)C1c1cccc([N+](=O)[O-])c1 (stereo not drawn) [Nitrendipine] + CCCCNC(=O)OCC#CI [3-iodo-2-propynyl butylcarbamate (IPBC)] | 79.58 ± 0.48% | 85.7 ± 1.1%
NS(=O)(=O)c1cc2c(cc1Cl)NC(CC1CCCC1)NS2(=O)=O (stereo not drawn) [Cyclopenthiazide] + CCCCNC(=O)OCC#CI [3-iodo-2-propynyl butylcarbamate (IPBC)] | 88.8 ± 1.4% | 98.48 ± 0.32%
Clc1ccc(C(Cn2ccnc2)OCc2c(Cl)cccc2Cl)c(Cl)c1 (stereo not drawn) [Isoconazole] + CCCCNC(=O)OCC#CI [3-iodo-2-propynyl butylcarbamate (IPBC)] | 4.13 ± 0.64% | 2.83 ± 0.32%
C[N+]12CCC(CC1)C(OC(=O)C(O)(c1ccccc1)c1ccccc1)C2 (stereo not drawn) [Clidinium bromide] + CCCCNC(=O)OCC#CI [3-iodo-2-propynyl butylcarbamate (IPBC)] | 95.8 ± 11% | 95.8 ± 6.6%
CCCCc1oc2ccccc2c1C(=O)c1cc(I)c(OCCN(CC)CC)c(I)c1 [Amiodarone hydrochloride] + CCCCNC(=O)OCC#CI [3-iodo-2-propynyl butylcarbamate (IPBC)] | 2.06 ± 0.16% | 2.41 ± 0.1%
CC[C@@H](CO)NC(=O)[C@@H]1C=C2c3cccc4[nH]cc(c34)C[C@H]2N(C)C1 [Methylergometrine maleate] + CCCCNC(=O)OCC#CI [3-iodo-2-propynyl butylcarbamate (IPBC)] | 79.7 ± 4.8% | 88 ± 2%
CCCCC1=NC2(CCCC2)C(=O)N1Cc1ccc(-c2ccccc2-c2nnn[nH]2)cc1 [Irbesartan] + CCCCNC(=O)OCC#CI [3-iodo-2-propynyl butylcarbamate (IPBC)] | 96.6 ± 6.7% | 95.8 ± 3.5%
Cc1c(N)c(=O)n(-c2ccccc2)n1C [Ampyrone] + CCCCNC(=O)OCC#CI [3-iodo-2-propynyl butylcarbamate (IPBC)] | 104 ± 3.8% | 105 ± 1.8%
CC(NC(C)(C)C)C(=O)c1cccc(Cl)c1 (stereo not drawn) [Bupropion hydrochloride] + CCCCNC(=O)OCC#CI [3-iodo-2-propynyl butylcarbamate (IPBC)] | 92.1 ± 5.4% | 98.5 ± 3%
CN(CCOc1ccc(NS(C)(=O)=O)cc1)CCc1ccc(NS(C)(=O)=O)cc1 [Dofetilide] + CCCCNC(=O)OCC#CI [3-iodo-2-propynyl butylcarbamate (IPBC)] | 88.79 ± 0.79% | 90.3 ± 2%
CCCCOc1cc(C(=O)NCCN(CC)CC)c2ccccc2n1 [Dibucaine] + CCCCNC(=O)OCC#CI [3-iodo-2-propynyl butylcarbamate (IPBC)] | 85 ± 1.4% | 94.18 ± 0.21%
CC1(C)S[C@@H]2[C@H](NC(=O)Cc3ccccc3)C(=O)N2[C@H]1C(=O)O [Benzylpenicillin sodium] + CCCCNC(=O)OCC#CI [3-iodo-2-propynyl butylcarbamate (IPBC)] | 82.1 ± 6.2% | 97.1 ± 6.1%
CCN(C(C)=O)c1cccc(-c2ccnc3c(C#N)cnn23)c1 [Zaleplon] + CCCCNC(=O)OCC#CI [3-iodo-2-propynyl butylcarbamate (IPBC)] | 81.009 ± 1e-14% | 88.94 ± 0.42%
Clc1ccc(C(Cn2ccnc2)OCc2ccsc2Cl)c(Cl)c1 (stereo not drawn) [Tioconazole] + CCCCNC(=O)OCC#CI [3-iodo-2-propynyl butylcarbamate (IPBC)] | 3.65 ± 0.16% | 2.52%
O=C(OCC(O)CO)c1ccccc1Nc1ccnc2cc(Cl)ccc12 (stereo not drawn) [Glafenine hydrochloride] + CCCCNC(=O)OCC#CI [3-iodo-2-propynyl butylcarbamate (IPBC)] | 84.3 ± 2.4% | 97.3 ± 1.3%
O=C(O)/C=C/c1ccc(Cn2ccnc2)cc1 [Ozagrel hydrochloride] + CCCCNC(=O)OCC#CI [3-iodo-2-propynyl butylcarbamate (IPBC)] | 105 ± 12% | 103 ± 8.7%
COC(=O)C1=C(C)NC(C)=C(C(=O)OC)C1c1ccccc1[N+](=O)[O-] [Nifedipine] + CCCCNC(=O)OCC#CI [3-iodo-2-propynyl butylcarbamate (IPBC)] | 42.41 ± 0.16% | 55.48 ± 0.52%
